An excerpt weighted towards active compounds, which were near 2% of everything screened.
HGIII-sPLA2 inh = Blocks human group III sPLA2 activity; inhibition, % at 12.2 µM; AID 743126; Q9NZ20; QFRET BODIPY PC-A2 liposome hydrolysis, fluorescence; 370,000 tested, 0.56% active;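 active means inhibition above mean plus 3 SD of compounds lying within the high and low control bounds, cut at about 19% in these data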
A3A deaminase = human APOBEC3A DNA deaminase inhibition; inhibition, % at 20 µM; recombinant A3A, FAM/TAMRA ssDNA deamination fluorescence; 330,000 tested, 0.41% active;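 active means at least 40% inhibition at 20 µM here, with at most 30% in a related deaminase screen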
CTSL1 counter = counter-screen for PFM18AAP inhibitors: inhibitors of F. hepatica cathepsin L1 | inhibition, % at 5.96 µM | 300,000 tested, 0.49% active | recombinant F. hepatica cathepsin L1, Z-Leu-Arg-MCA fluorescence;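 active means inhibition above the mean of all tested compounds plus 3 SD, set per screening campaign, cut at about 17% in these data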
NALP1 inh = blocks the NALP1 inflammasome reconstituted in yeast; S. cerevisiae NALP1/ASC/caspase-1 growth, X-gal OD620, 72 h; inhibition, % at 10 µM; 280,000 tested, 0.61% active; AID 2071; in the data active means inhibition mostly above about 24%, no sharp cut-off; inactive means mostly below about 32%
A3G deaminase = inhibitors of human APOBEC3G DNA deaminase | 330,000 tested, 0.28% active | recombinant A3G, ssDNA deamination FAM/TAMRA fluorescence | inhibition, % at 20 µM | Q9HC16;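 active means inhibition of at least 40% at 20 µM, with no more than 30% in the related APOBEC3A deaminase screen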
Target sequence (Q9HC16 whole entry, looked up): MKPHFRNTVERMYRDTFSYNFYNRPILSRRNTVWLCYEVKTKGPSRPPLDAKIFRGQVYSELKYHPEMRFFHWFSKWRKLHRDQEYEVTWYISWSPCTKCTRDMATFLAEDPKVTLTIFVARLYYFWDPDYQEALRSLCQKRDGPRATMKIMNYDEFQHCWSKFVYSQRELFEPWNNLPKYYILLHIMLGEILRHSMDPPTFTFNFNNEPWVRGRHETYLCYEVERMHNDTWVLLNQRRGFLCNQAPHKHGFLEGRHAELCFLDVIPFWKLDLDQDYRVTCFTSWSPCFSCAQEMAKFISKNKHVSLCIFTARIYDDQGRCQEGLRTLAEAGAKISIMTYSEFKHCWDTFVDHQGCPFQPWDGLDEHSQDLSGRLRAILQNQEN
A number is an active result; n = inactive; x = no result shown.

SMILES	HGIII-sPLA2 inh	A3A deaminase	CTSL1 counter	NALP1 inh	A3G deaminase
CC(COc1ccc(C#N)c(F)c1)CN1CCC(C(O)(c2ccccc2)c2ccccc2)CC1 (stereo not given)	n	x	x	x	x
Clc1ccc(C2CSc3c4ncnc-4ncn32)cc1 (stereo not given)	n	n	n	39.5	n
CC(=O)c1c(N2CCCC2)nc(=S)n(-c2ccccc2)c1C	n	n	n	38	n
O=C(c1cc(C2CC2)on1)N(C1CCCCC1)C1CCOCC1	n	x	x	x	x
Cc1ccc(S(=O)(=O)NNC(=O)C2COc3ccccc3O2)cc1C (stereo not given)	n	n	n	40	n
O=C1CSC(c2cccc(F)c2)N1c1c(F)cccc1F (stereo not given)	n	n	n	n	n
Cc1no[n+]([O-])c1COc1ccc(/C=C2\NC(=S)NC2=O)cc1	n	n	n	n	n
CCOC(=O)N1C(=O)C[C@](Sc2ccc(OC)cc2)(C(=O)N(C)C)[C@H]1c1ccc(OC)cc1	n	x	x	x	x
Cc1ccc(CNC(=O)c2csc3c2CCCCC3)cc1	n	n	n	43	n
O=C(NCCC1=CCCCC1)c1ccc2c(c1)N(Cc1ccccc1)C(=O)CS2	n	n	n	38.2	n
Cn1c2ccccc2c2cc([N+](=O)[O-])ccc21	n	n	n	n	n
CCCOc1ccc(/C(O)=C2/C(=O)C(=O)N(CCN(C)C)C2c2ccncc2)cc1 (stereo not given)	n	n	n	x	n
CC(C)C(NC(=O)[C@H](Cc1ccccc1)NC(=O)OCc1ccccc1)P(=O)(O)OC(Cc1ccccc1)C(=O)O (stereo not given in full)	n	x	x	x	x
CN(C)CC(=O)N[C@H]1C[C@@H]2O[C@H](CO)CC[C@@H]2O[C@@H]1CCc1ccc(-c2ccc(F)cc2)cc1	n	x	x	x	x
O=c1c2ccccc2ncn1-c1cccc([N+](=O)[O-])c1	20	n	n	x	n
O=C1/C(=C/c2cccnc2)CCC/C1=C\c1cccnc1	n	x	n	77.6	x
S=C(NCc1ccccc1)NC1CCSc2ccccc21 (stereo not given)	n	n	n	27.0	n
O=C1NC(Cc2ccccc2)C(=O)N1Cc1ccccc1 (stereo not given)	n	x	x	x	x
S=C1NC2=C(CCC/C2=C\c2ccc(Cl)cc2)C(c2ccc(Cl)cc2)N1 (stereo not given)	n	n	n	40	n
NCCNC(=O)c1c(O)c2cccc3c2n(c1=O)CCC3	n	n	x	35	n
CC(COc1cccc(C(F)(F)F)c1)CN1CCC(C(O)(c2ccccc2)c2ccccc2)CC1 (stereo not given)	n	x	x	x	x
Cc1cccc(NC(=O)[C@@H]2CC(=O)O[C@@H]2c2ccccc2)c1C	n	x	x	x	x
C=CCn1c(-c2cccs2)nc2ccccc21	n	n	n	24.6	n
COc1ccc(C(=O)C(CCCCC(CN(C)C)C(=O)c2ccc(OC)cc2)CN(C)C)cc1 (stereo not given)	n	n	n	25	n
COCCCN1C(=O)[C@H](CC(=O)NCc2ccc(OC)c(OC)c2)[C@]2(C(=O)OC)CCCCC=C12	n	x	x	x	x
SMILES	HGIII-sPLA2 inh	A3A deaminase	CTSL1 counter	NALP1 inh	A3G deaminase
S=C(NCc1ccccc1)N1CCCCC1	n	n	n	n	n
COc1ccc(N2CCN(CCNC(=O)CCNS(=O)(=O)c3cccs3)CC2)cc1	n	n	n	n	n
COC(=O)c1cc(-c2cccs2)c(=O)n2c1CCC2	n	x	x	x	x
CCOC(=O)[C@@H](C)N1[C@@H](C)[C@H](c2ccccc2)Oc2ccc(Cl)cc2S1(=O)=O	n	x	x	x	x
CCOC(=O)C(C(=O)OCC)N(C#N)c1nc(N(C)C)nc(N(C)C)n1	n	n	65	n	n
COc1ccc(C(=O)/C=C/c2ccccc2)c(O)c1	n	n	22.3	n	n
CNC(=O)c1ccccc1S(=O)(=O)c1ccccc1C#N	n	n	n	28.0	n
S=C(NCCNCc1ccccc1)NC1CCCCC1	x	n	19.0	n	n
COc1cccc(C2c3c(C)nn(-c4ccc([N+](=O)[O-])cc4)c3N=C3C(=O)Nc4ccccc4N32)c1 (stereo not given)	n	n	n	30	n
CCOC(=O)c1ccccc1NC(=O)CSc1nc(N)cc(N)n1	n	n	n	n	n

Screens (PubChem BioAssay)
